This is a sample that favours compounds with a hit; in the whole collection about 6.4% have one here.
VP16 counter = VP16 counterscreen qHTS for inhibitors of ROR gamma transcriptional activity; actives 3.5% (n = 310,000); Potency, µM (series often up to 53.6 µM), most hits filed as inhibitors; Drosophila S2 Gal4-VP16 UAS-luciferase, luminescence, 20 h;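 also: Gal4-VP16 expression switched on by copper sulfate through the metallothionein promoter; nearly all actives have a fitted effect of over 50% in size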
Luc counter = Counterscreen for Luciferase (Kinase-Glo TM) Inhibition; AID 1379, 2008; Potency, µM (top dose mostly 38.3 µM), usual class: inhibitors; Kinase-Glo luciferase, ATP luminescence, 8 min; Luciferin 4-monooxygenase (Photuris pensylvanica), Q27757; actives 0.28% (n = 200,000); also: nearly all actives have a fitted effect of over 60% in size
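Luminescence was the read-out, taken after 8-minute incubation at ambient temperature. Luciferase turned over luciferin with 10 uM ATP in imidazole pH 7.2 buffer containing KCl, MgCl2, Tween 20 and BSA.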
RORgamma inh = qHTS for inhibitors of ROR gamma transcriptional activity; Drosophila S2 Gal4-RORgamma UAS-luciferase reporter, 20 h; Nuclear receptor ROR-gamma (Mus musculus), P51450; actives 5.4% (n = 310,000); Potency, µM (highest dose often 53.6 µM), usual class: inhibitors; AID 2551, 2010; also: nearly all actives have a fitted effect of over 60% in size
Target sequence (P51450 whole entry, looked up, the tested form may be a part): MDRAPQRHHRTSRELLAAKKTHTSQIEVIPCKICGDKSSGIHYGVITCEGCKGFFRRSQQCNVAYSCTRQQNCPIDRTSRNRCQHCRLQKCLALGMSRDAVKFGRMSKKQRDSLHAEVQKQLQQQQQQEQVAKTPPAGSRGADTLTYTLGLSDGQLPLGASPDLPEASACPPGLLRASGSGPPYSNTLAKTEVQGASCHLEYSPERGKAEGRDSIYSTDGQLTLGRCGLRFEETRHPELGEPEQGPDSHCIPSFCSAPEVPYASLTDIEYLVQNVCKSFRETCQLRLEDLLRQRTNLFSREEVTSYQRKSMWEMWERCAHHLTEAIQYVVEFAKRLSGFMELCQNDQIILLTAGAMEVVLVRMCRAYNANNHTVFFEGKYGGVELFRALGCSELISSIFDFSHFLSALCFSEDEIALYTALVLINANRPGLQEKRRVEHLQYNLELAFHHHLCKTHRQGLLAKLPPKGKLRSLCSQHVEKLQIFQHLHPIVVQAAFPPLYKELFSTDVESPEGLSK
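Schneider cells (Drosophila), stable Gal4 DBD–ROR gamma + UAS-luc; 1 hr cmpd preincubation; Cu2+ induction 700 uM final; 20 hr ambient; luminescence.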
A number is an active result; i = inactive; ? = inconclusive; nt = not tested or not shown; ! = a repeat was not active; [ ] = another dose, or the depositor's remark. Calls follow the shape of the dose curve; as a rule, active = well fitted curve in the direction sought with a large enough effect; inconclusive = small, poorly fitted or top-dose-only effect, or another doubt; inactive = no such curve, though single readings can be large; an effect the other way counts as inactive or inconclusive.

SMILES | VP16 counter | Luc counter | RORgamma inh
COc1cc(C(=O)NCC(=O)N/N=C/c2ccc(OC(=O)c3ccco3)cc2)cc(OC)c1OC | i | i | i
Cn1ncc([N+](=O)[O-])c1C(=O)Nc1ccc(-c2ccccc2)cc1 | i | nt | i[1.91 µM]
COc1ccc2cc(C(C)C(=O)Nc3cccc(S(=O)(=O)N(C)C)c3)ccc2c1 (configuration not stated) | i | nt | ?
CCOC(=O)c1c(NC(=S)Nc2ccc(Cl)cc2)sc(C)c1C | i | i | i
COc1ccc(CC2(CO)CCN(Cc3ccc4nsnc4c3)CC2)cc1 | i | i | i
O=C(N/N=C/C1C(c2ccccc2)C1(Cl)Cl)c1cccc(Br)c1 (configuration not stated) | 6.3µM | i | 4.5µM
COCCCNC(=S)N/N=C/c1ccc(OC)c(Br)c1 | 11µM | nt | 1µM
CCCCSCCCNC(=O)Nc1ccc(C)c(C)c1 | i[10 µM] | i | i
Cc1ccc([N+](=O)[O-])cc1S(=O)(=O)Nc1ccc(N2CCOCC2)cc1 | i | i | i
O=C(c1ccc2[nH]c(=O)c(=O)[nH]c2c1)N1CCc2ccccc21 | i | nt | i
O=[N+]([O-])c1ccc(Oc2ccc(Oc3ccc(C(F)(F)F)cn3)cc2)nc1 | i | nt | ?
O=C(NC(=S)NC1CCCCC1)c1ccc(F)cc1 | 4.47µM | nt | 3.16µM
CCOC(=O)C(=O)Nc1ncc(Cl)s1 | i | nt | i
CCN(CC)S(=O)(=O)c1ccc(C(=O)Nc2ccc(Cc3ccncc3)cc2)cc1 | 3.5µM | i | 5.6µM
O=C(/C=C(\O)c1ccccc1)C(=O)NNC(=O)c1ccccc1[N+](=O)[O-] | ? | nt | i
O=C(/C=C/c1cccc(F)c1)Nc1cc(S(=O)(=O)N2CCOCC2)ccc1N1CCCC1 | i | i | i
Cc1cc(C)n(-c2nc(NCC3CCCO3)c3c4c(sc3n2)COC(C)(C)C4)n1 (configuration not stated) | 3.16µM | i | 2.82µM
Cc1ccccc1NC(=O)CN1CCc2ccccc2C1 | i | nt | i
CC(C)NC(=O)CN1CCC(c2nc3ccccc3[nH]2)CC1 | i | nt | i
c1ccc2nc(-c3ccncc3)ccc2c1 | i | i | i
COc1ccc(OCc2nc3c4cc(OC)c(OC)cc4nc(=S)n3[nH]2)cc1 | 0.71µM | i | 0.4µM
O=C(c1csnn1)N1CCC2(CC1)CN(c1ccccn1)C2 | i | i | i
COc1cccc(C2CC(=O)Nc3cc4c(cc32)CCC4)c1 (configuration not stated) | 13µM | i | ?
O=C(Cn1cccc1C(=O)c1ccccc1)NCc1ccc(F)cc1 | i | nt | i
COCCN1C(=O)N[C@@H](c2cccc(F)c2)C(C(C)=O)=C1C | nt | i[7.66 µM] | nt
SMILES | VP16 counter | Luc counter | RORgamma inh
CN1CCN(C(=S)c2cn(Cc3cccc(F)c3)c3ccccc23)CC1 | i | i | 13µM
COc1ccc(-n2c(=O)c(-c3ccc(Cl)cc3)nc3cnc(N(C)C)nc32)cc1 | i | nt | i
CC(C)(C)c1nnc(NC(=S)Nc2ccccc2)s1 | 0.891µM | i | 0.282µM
CC1(C)CC(NS(=O)(=O)c2ccc3ccccc3c2)CC(C)(C)N1 | i | nt | i
Oc1ccc(Nc2nc(-c3ccccc3)nc3ccccc23)cc1 | i | nt | i
N#CCCN=C(NS(=O)(=O)c1ccccc1)c1ccccc1 | i | nt | i
Cc1cccc(NC(=S)NNC(=O)CCn2cc(C)cn2)c1 | 1µM | i | 0.112µM
COc1cccc(/C=N/n2c(-c3cc(C)[nH]n3)n[nH]c2=S)c1 | i | nt | i
COc1cc(OC)c(NC(=S)Nc2cccc(C)c2)cc1Cl | ? | i | 10µM
Brc1ccc(CNc2ccc3ncccc3c2)cc1 | 7.1µM | nt | ?
COc1ccc(CCNC(=O)c2oc3ccc(OC)cc3c2C)cc1 | i | nt | 11µM
Cc1ccc2oc(C(F)(F)C(F)F)cc(=O)c2c1 | i | nt | i
O=C(O)c1cccc(Cn2cc(Cl)cn2)c1 | i | i | i
COc1cc(C(C)C)c2c(c1)S(=O)(=O)N(COc1cc(=O)n3cccc(OCCN4CCCCC4)c3n1)C2=O | ? | nt | i
O=C(NCc1ccccc1)Nc1cc(Cl)ccc1Cl | i | nt | i
Cn1cc(S(=O)(=O)Nc2cccc3ccccc23)c(=O)n(C)c1=O | i | nt | i
COc1ccc(-c2nc(CSCC(=O)NCCCN3CCCC3=O)c(C)o2)cc1OC | i | nt | i
COc1cc(CC(=O)OCC(=O)N2CC(=O)Nc3ccccc32)cc(OC)c1OC | i | i | i
O=C(c1ccccc1)N1CCN(C(=S)NCc2ccco2)CC1 | i | i | i
COc1ccc(C(CCNCc2ccc(OC(C)C)cc2)C(C)C)cc1 (configuration not stated) | ? | nt | 13µM
Cc1ccc(CN(C)C(=O)c2ccc3c(c2)NC(=O)CS3)o1 | i | nt | i
Cc1cccc(NC(=S)N/N=C/c2ccc3c(c2)OCO3)c1 | i | i | i
COc1ccc(CN2CCNC(=O)C2CC(=O)NCc2cc(C)n(C)n2)c(F)c1 (configuration not stated) | i | nt | i
COc1ccc(-c2noc(-c3ccc4c(c3)OCO4)n2)cc1 | i | i | i
COc1cc(NC(=O)CN2C(=O)CN(C)C2=O)c(C)cc1[N+](=O)[O-] | i | i | i
SMILES | VP16 counter | Luc counter | RORgamma inh
Clc1cccc(Nc2ncnc3ccc(Br)cc23)c1 | i | i | ?
COC(=O)c1cn[nH]c1NC(=S)Nc1ccccc1C | ? | i | 5.6µM
Cc1cc(=O)[nH]c(NN=C2CCC(C(C)(C)C)CC2)n1 (configuration not stated) | i | i | i
CC(=O)N(C)c1ccc(N=Cc2c(O)ccc3ccccc23)cc1 | ? | nt | 11µM
CCOc1cc(NC(=S)NCCCOC)c(OCC)cc1NC(=O)c1cccs1 | ? | i | 14µM
N#C/C(=C\c1cccnc1)c1ccc([N+](=O)[O-])cc1 | 13µM | nt | ?
COc1cc(OC)cc(C(=O)NCC(=O)OCC(=O)/C=C2/N(C)c3ccccc3C2(C)C)c1 | 18µM | i | i
NC(=O)CCCCC(N)=O | i | nt | i
Fc1cccc(/C=C2\CCCC3=C2NC(=S)NC3c2cccc(F)c2)c1 (configuration not stated) | 3.55µM | nt | 2.82µM

Screens deposited in PubChem by National Center for Advancing Translational Sciences (NCATS).
